What all share (experiment): DAPPL (digital affinity profiling via proximity ligation, sequencing); 10 mM Tris-HCl pH 7.5, 50 mM NaCl, 1 mM DTT, 4% glycerol, room temperature, 30 min; GST-TFs on glutathione beads, 16-mer random dsDNA library, 0.1% formaldehyde crosslink after washing; high values mean tight binding
One experiment concerns the target T1, FEV (Homo sapiens, UniProt Q99581 1-238).
T1 sequence: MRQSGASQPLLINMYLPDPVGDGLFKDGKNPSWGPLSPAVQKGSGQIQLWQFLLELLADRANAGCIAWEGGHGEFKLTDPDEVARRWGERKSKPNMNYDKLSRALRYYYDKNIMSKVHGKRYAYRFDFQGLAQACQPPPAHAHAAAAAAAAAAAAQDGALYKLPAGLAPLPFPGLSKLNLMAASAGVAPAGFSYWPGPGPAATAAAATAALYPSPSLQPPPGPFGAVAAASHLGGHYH
Conditions: protein: recombinant; tags: N-terminal GST; dsDNA, one strand shown. A digest of the protocol:
(§1)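 Binding signal is each hexamer's read frequency for a factor divided by its frequency in the tag-only sample. The factors were GST-fused human transcription factors from yeast, captured on glutathione beads, DNA-barcoded and pooled with that sample. Pools were incubated with 200 nmole of a random double-stranded 16-mer DNA library in Tris/NaCl/DTT/glycerol buffer at room temperature for 30 min, then washed, crosslinked with 0.1% formaldehyde, proximity-ligated with BsaI/T4 ligase (1 h, 37 °C), PCR-amplified and sequenced on an Illumina NextSeq500.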

The target of the next experiment is ETV5 (Homo sapiens, UniProt P41161 1-510). Conditions: protein: recombinant; tags: N-terminal GST; dsDNA, one strand shown. A digest of the protocol: as §1
Chain of ETV5 (P41161 whole entry): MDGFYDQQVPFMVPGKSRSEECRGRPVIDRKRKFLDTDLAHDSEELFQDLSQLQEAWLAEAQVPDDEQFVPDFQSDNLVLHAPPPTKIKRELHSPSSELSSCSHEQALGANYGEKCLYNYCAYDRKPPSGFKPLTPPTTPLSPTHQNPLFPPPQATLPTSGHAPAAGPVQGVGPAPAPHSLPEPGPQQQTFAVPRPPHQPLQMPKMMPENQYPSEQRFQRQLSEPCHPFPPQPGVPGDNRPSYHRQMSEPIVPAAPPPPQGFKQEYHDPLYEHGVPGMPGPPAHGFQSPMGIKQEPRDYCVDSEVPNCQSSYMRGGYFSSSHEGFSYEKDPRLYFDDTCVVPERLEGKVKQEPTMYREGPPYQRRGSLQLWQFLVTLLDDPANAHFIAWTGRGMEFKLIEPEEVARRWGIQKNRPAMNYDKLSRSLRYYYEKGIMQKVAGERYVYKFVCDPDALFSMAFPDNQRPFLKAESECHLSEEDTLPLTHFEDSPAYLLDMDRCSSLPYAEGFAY
The target of a further experiment is HSF1 (Homo sapiens, UniProt Q00613 1-529). Conditions: protein: recombinant; tags: N-terminal GST; chain copies: 3; dsDNA, one strand shown. The method, boiled down:
as §1

In the next experiment the target is T2, SPIC (Homo sapiens, UniProt Q8N5J4 1-248).
T2 sequence: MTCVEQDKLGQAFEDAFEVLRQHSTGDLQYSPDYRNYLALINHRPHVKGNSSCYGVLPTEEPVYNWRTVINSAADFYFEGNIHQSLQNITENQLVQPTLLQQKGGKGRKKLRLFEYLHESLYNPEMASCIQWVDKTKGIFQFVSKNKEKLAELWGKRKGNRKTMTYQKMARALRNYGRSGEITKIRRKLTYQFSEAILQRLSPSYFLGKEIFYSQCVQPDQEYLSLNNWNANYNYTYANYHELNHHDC
Conditions: protein: recombinant; tags: N-terminal GST; dsDNA, one strand shown. A digest of the protocol:
as §1

In the next experiment the target is ELF4 (Homo sapiens, UniProt Q99607 1-663). Conditions: protein: recombinant; tags: N-terminal GST; dsDNA, one strand shown. A digest of the protocol:
as §1

In the next experiment the target is T3, ELK4 (Homo sapiens, UniProt P28324-2 1-405).
T3 sequence: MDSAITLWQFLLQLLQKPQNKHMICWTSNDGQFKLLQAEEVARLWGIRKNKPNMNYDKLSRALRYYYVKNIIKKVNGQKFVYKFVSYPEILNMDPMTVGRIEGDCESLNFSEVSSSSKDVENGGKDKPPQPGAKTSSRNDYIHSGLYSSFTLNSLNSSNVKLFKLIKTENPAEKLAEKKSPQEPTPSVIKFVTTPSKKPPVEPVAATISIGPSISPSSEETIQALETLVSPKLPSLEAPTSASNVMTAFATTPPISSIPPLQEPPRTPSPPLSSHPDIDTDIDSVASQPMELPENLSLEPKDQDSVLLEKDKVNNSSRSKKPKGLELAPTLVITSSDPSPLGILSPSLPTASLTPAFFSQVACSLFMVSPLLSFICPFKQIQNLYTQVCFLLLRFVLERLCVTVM
Conditions: protein: recombinant; tags: N-terminal GST; dsDNA, one strand shown. A digest of the protocol: as §1

For a further experiment, the target named is T4, ETV2 (Homo sapiens, UniProt O00321 1-342).
T4 sequence: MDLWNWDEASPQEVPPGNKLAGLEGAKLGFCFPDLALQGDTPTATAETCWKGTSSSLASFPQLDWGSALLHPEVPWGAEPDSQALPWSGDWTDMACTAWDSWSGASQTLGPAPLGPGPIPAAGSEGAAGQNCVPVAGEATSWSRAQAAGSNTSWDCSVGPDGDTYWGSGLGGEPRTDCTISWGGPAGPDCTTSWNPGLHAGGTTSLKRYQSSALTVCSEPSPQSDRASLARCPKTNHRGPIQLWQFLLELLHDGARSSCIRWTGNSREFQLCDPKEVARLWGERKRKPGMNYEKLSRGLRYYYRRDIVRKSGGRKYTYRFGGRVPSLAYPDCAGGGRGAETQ
Conditions: protein: recombinant; tags: N-terminal GST; dsDNA, one strand shown. The method, boiled down:
as §1

The target in a further experiment is T5, ELF3 (Homo sapiens, UniProt P78545 1-371).
T5 sequence: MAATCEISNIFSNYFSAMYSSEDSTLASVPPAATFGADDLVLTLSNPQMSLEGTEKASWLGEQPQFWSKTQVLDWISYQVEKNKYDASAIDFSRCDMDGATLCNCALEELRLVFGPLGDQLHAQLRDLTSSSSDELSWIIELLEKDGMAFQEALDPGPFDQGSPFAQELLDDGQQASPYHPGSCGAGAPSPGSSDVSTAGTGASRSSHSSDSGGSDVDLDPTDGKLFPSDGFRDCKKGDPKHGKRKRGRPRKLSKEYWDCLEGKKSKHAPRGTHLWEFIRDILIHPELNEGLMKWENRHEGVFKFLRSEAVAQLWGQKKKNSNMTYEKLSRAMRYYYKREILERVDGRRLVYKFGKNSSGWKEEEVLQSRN
Conditions: protein: recombinant; tags: N-terminal GST; dsDNA, one strand shown. The method, boiled down:
as §1

A further experiment deals with CRX (Homo sapiens, UniProt O43186 1-299). Conditions: protein: recombinant; tags: N-terminal GST; dsDNA, one strand shown. A digest of the protocol: as §1
Chain of CRX (O43186 whole entry): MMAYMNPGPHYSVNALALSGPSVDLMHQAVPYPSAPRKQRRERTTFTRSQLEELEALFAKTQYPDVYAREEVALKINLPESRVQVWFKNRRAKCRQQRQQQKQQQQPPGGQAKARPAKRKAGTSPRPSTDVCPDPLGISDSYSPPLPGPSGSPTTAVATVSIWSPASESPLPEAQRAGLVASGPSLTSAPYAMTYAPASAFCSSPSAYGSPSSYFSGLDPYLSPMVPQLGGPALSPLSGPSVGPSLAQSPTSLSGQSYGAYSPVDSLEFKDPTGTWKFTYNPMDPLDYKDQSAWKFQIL
Another experiment deals with ETV1 (Homo sapiens, UniProt P50549 1-477). Conditions: protein: recombinant; tags: N-terminal GST; dsDNA, one strand shown. A digest of the protocol:
as §1

A further experiment concerns the target T6, ERF (Homo sapiens, UniProt P50548 1-548).
T6 sequence: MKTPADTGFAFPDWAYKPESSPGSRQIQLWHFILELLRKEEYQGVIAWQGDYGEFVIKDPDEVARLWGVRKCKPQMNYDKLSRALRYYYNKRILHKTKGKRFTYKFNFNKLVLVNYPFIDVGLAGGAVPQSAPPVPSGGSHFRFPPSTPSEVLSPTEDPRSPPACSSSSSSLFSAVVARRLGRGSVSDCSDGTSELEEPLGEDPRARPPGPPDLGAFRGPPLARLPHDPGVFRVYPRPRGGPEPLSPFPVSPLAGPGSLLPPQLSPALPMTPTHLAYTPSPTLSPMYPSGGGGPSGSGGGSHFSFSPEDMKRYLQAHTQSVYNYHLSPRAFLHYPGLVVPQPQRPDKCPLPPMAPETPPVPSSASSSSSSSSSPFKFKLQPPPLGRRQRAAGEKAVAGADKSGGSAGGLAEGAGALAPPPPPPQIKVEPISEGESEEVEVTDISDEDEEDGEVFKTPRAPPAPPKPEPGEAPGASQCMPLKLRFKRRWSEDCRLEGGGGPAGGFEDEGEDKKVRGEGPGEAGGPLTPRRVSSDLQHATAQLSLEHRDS
Conditions: protein: recombinant; tags: N-terminal GST; dsDNA, one strand shown. A digest of the protocol:
as §1

In a further experiment the target is T7, ETV3L (Homo sapiens, UniProt Q6ZN32 1-361).
T7 sequence: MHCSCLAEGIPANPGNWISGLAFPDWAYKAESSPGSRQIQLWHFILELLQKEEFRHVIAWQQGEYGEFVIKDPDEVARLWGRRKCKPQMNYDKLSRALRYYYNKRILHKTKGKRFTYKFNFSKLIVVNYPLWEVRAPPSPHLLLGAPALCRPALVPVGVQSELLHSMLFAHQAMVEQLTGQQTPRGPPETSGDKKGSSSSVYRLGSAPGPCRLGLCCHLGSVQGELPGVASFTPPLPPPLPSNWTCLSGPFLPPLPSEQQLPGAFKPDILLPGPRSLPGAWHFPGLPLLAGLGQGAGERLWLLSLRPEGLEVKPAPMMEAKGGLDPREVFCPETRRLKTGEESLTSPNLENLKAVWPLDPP
Conditions: protein: recombinant; tags: N-terminal GST; dsDNA, one strand shown. The method, boiled down:
as §1

A further experiment concerns the target T8, ETS2 (Homo sapiens, UniProt P15036 1-469).
T8 sequence: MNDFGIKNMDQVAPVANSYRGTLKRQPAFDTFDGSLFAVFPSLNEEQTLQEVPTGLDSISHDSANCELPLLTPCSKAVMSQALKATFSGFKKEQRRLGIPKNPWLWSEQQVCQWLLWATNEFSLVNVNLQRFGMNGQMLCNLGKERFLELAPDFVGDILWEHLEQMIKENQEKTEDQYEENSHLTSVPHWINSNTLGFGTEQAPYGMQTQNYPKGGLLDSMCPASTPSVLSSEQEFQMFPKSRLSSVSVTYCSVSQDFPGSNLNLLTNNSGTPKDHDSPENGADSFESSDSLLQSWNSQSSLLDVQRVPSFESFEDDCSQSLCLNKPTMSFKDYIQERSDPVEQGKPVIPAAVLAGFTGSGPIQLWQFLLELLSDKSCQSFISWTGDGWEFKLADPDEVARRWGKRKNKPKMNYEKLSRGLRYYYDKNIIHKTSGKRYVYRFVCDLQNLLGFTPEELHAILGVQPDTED
Conditions: protein: recombinant; tags: N-terminal GST; dsDNA, one strand shown. The method, boiled down:
as §1

In a further experiment the target is T9, SPDEF (Homo sapiens, UniProt O95238 1-335).
T9 sequence: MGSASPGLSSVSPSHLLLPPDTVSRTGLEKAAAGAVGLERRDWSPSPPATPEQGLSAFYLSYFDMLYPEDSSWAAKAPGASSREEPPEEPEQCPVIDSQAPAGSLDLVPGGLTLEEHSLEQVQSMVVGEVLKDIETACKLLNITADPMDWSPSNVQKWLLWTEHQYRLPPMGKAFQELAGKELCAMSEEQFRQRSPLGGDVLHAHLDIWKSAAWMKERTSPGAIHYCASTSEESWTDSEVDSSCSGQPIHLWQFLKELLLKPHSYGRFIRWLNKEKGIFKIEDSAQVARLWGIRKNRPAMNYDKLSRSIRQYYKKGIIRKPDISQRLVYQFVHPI
Conditions: protein: recombinant; tags: N-terminal GST; dsDNA, one strand shown. The method, boiled down:
as §1

The target of the next experiment is T10, ETV7 (Homo sapiens, UniProt Q9Y603 1-341).
T10 sequence: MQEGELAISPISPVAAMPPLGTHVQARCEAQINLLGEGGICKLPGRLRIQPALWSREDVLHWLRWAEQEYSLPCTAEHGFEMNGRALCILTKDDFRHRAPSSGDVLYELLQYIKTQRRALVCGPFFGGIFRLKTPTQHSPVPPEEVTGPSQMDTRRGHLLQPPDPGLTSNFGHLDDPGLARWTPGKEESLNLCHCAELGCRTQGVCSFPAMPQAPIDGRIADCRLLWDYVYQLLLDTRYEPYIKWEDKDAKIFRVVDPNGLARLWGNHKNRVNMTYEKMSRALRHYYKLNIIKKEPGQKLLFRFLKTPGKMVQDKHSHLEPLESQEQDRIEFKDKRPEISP
Conditions: protein: recombinant; tags: N-terminal GST; dsDNA, one strand shown. A digest of the protocol:
as §1

Another experiment has as its target T11, ELF5 (Homo sapiens, UniProt Q9UKW6-2 1-255).
T11 sequence: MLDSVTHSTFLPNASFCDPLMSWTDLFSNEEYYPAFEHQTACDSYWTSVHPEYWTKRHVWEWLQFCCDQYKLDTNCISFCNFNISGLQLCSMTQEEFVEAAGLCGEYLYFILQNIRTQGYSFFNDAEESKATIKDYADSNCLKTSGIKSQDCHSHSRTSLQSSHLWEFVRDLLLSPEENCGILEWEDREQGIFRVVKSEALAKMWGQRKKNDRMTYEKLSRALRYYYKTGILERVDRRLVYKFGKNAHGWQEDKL
Conditions: protein: recombinant; tags: N-terminal GST; dsDNA, one strand shown. The method, boiled down:
as §1

Another experiment addresses T12, ETV3 (Homo sapiens, UniProt P41162-2 1-143).
T12 sequence: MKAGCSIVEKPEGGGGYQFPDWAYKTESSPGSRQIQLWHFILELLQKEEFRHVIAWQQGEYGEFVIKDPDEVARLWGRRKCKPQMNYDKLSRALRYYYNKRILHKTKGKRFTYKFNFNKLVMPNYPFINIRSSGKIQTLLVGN
Conditions: protein: recombinant; tags: N-terminal GST; dsDNA, one strand shown. The method, boiled down:
as §1

The target in the next experiment is ETV6 (Homo sapiens, UniProt P41212 1-452). Conditions: protein: recombinant; tags: N-terminal GST; dsDNA, one strand shown. A digest of the protocol:
as §1

Chain of ETV6 (P41212 whole entry): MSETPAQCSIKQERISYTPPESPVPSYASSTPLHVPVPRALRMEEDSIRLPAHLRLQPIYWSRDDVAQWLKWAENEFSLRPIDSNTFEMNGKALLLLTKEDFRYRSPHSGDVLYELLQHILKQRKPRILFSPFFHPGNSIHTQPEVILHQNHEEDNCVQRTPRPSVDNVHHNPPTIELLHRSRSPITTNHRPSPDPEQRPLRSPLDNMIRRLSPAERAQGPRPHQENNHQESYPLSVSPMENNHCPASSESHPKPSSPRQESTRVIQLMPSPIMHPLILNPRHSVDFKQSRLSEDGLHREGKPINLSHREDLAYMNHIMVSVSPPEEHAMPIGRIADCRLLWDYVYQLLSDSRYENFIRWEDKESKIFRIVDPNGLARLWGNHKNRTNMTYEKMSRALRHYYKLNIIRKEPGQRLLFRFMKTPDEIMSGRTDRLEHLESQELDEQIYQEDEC
Chain of ETV1 (P50549 whole entry): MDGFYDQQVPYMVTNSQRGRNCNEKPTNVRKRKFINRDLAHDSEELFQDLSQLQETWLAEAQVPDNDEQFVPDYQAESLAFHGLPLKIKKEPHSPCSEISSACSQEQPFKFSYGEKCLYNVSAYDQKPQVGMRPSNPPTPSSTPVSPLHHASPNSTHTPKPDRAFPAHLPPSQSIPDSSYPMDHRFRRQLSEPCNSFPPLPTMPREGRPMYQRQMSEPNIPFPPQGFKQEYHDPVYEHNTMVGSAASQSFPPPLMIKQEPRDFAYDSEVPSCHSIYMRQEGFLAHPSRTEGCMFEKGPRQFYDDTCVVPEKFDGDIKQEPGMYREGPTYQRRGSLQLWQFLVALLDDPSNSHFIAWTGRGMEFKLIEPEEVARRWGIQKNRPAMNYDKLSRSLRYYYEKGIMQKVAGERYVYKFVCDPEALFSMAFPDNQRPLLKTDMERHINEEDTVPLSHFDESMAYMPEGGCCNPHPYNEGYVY
Chain of ELF4 (Q99607 whole entry): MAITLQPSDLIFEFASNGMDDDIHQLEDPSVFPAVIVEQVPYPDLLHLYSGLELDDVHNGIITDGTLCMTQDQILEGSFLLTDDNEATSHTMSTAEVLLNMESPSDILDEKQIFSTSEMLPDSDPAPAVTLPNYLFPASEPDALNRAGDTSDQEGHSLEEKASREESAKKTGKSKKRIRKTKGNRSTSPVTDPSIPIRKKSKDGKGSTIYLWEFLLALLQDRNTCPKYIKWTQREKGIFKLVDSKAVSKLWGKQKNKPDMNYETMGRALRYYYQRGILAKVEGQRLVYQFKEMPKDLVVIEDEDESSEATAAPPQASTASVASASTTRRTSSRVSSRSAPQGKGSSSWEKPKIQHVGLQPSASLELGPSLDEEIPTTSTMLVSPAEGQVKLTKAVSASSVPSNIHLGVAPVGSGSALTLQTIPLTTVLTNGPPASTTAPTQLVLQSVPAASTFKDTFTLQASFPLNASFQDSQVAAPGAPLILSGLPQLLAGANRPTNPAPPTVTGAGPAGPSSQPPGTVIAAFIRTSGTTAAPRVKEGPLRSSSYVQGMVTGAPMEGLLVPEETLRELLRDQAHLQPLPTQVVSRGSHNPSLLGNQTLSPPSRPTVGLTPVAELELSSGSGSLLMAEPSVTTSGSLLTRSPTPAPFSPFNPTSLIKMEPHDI
Chain of HSF1 (Q00613 whole entry): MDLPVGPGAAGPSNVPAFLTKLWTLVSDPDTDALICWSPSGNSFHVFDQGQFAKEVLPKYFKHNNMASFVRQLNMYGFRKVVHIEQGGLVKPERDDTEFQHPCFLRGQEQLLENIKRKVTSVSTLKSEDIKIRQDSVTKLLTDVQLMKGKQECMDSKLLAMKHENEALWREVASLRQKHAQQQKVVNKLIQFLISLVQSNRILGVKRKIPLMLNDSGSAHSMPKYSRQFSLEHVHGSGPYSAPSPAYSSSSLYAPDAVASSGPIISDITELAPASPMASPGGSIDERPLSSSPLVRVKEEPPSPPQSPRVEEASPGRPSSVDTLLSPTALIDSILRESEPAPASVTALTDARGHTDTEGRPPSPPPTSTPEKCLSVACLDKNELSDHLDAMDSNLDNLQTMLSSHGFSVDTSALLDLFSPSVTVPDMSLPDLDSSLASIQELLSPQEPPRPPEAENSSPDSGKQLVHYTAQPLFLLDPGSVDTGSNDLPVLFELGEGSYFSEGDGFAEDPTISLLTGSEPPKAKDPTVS

Consider TATCGT, for which the binding signal with FEV is 1.05 fold enrichment (6-mer frequency, TF over GST control); with ETV5, 1.12 fold enrichment (6-mer frequency, TF over GST control); in the experiment with HSF1, 1.17 fold enrichment (6-mer frequency, TF over GST control); in the experiment with SPIC it was 1.09 fold enrichment (6-mer frequency, TF over GST control); with ELF4, 1.07 fold enrichment (6-mer frequency, TF over GST control); with ELK4, 1.13 fold enrichment (6-mer frequency, TF over GST control). Also, the binding signal is 1.16 fold enrichment (6-mer frequency, TF over GST control) in the experiment with ETV2; 1.15 fold enrichment (6-mer frequency, TF over GST control) with ELF3; 1.28 fold enrichment (6-mer frequency, TF over GST control) with CRX; 1.21 fold enrichment (6-mer frequency, TF over GST control) in the experiment with ETV1; 1.28 fold enrichment (6-mer frequency, TF over GST control) in the experiment with ERF; 1.08 fold enrichment (6-mer frequency, TF over GST control) with ETV3L. Further, the binding signal with ETS2 is 1.11 fold enrichment (6-mer frequency, TF over GST control); with SPDEF, 1.07 fold enrichment (6-mer frequency, TF over GST control); with ETV7, 1.08 fold enrichment (6-mer frequency, TF over GST control); with ELF5 it was 1.08 fold enrichment (6-mer frequency, TF over GST control); with ETV3, 1.15 fold enrichment (6-mer frequency, TF over GST control); with ETV6 it was 1.12 fold enrichment (6-mer frequency, TF over GST control).

These data come from publication PMC7862700, “An all-to-all approach to the identification of sequence-specific readers for epigenetic DNA modifications on cytosine”.
